# Reference: PubChem BioAssay AID463173 (ICCB-Longwood Screening Facility, Harvard Medical School, 2010)
# The whole screen tested about 52,000 compounds, of which about 4,300 (8.3%) were called active. The list comes from a sample in which actives are over-represented; it also holds similar structures and randomly drawn compounds. A number with no mark means an inactive call. Cut-off read from the data, not from the text of the source: active = survival mostly below about 52% (no sharp cut-off); inactive = mostly above about 56%.
# Test system: DeltatarO mutant
# Assay: S. aureus survival, RN4220 and DeltatarO strains – OD600, teichoic acid synthesis inhibitors, primary screen (AID 463173)
# Settings: S. aureus RN4220 wild type/DeltatarO growth, OD600, 18 h, hits give low values, screened at 18.75 µg/mL (by protocol)
row,SMILES,survival
1,CC(C)(C)OC(=O)N1CCC(c2c(C(=O)NCc3ccccc3)cnn2-c2ccc(F)cc2)CC1,128%
2,CCC1CN(C(=O)Nc2cccc3c2CCCC3)c2ccccc2O1 (centres undefined),56%
3,CCCC(O)c1nc2ccccc2n1CCCOc1ccc(Cl)cc1 (centres undefined),65%
4,CCCCNC(=O)c1ccc2c(c1)NC(=O)C(CS(=O)(=O)Cc1ccc(C)cc1)N2 (centres undefined),87%
5,CCCN(CCC)CCNC(=O)C1CCN(c2nc3ccc(CC)cc3s2)CC1,43% (active)
6,CCOC(=O)c1cnc2cc(-c3ccc(C)cc3)nn2c1C,74%
7,CC(=O)Nc1cccc(NC(=O)CSc2ccc(-c3sc(-c4ccccc4)nc3C)nn2)c1,-14% (active)
8,CCOC(=O)c1ccc2oc(=O)n(Cc3ccccc3)c2c1,83%
9,COc1ccc(Cn2nnc3c(=O)[nH]c(C4CCCN(C(=O)c5ccc(C)cc5)C4)nc32)cc1 (centres undefined),107%
10,CCOc1ccccc1NC(=O)c1nc(S(=O)(=O)Cc2cccc(C)c2)ncc1Cl,66%
11,CCc1cnc2c(c1SCC(=O)NCc1ccc(F)cc1)c(=O)n(C)c(=O)n2C,119%
12,N#Cc1ccccc1Cn1c(=O)n(-c2ccc(F)c(Cl)c2)c(=O)c2sccc21,112%
13,CCOc1ccc2nc(Cl)c(C3CC(c4ccc(OC)cc4)=NN3S(C)(=O)=O)cc2c1 (centres undefined),127%
14,COc1ccc(-c2nc3n(n2)C(c2cccc(C)c2)C(C(N)=O)=C(C)N3)cc1OC (centres undefined),93%
15,CCOc1ccc(CCNCc2c(C(=O)O)n(Cc3ccc(C)cc3)c3cc(OC)ccc23)cc1,58%
16,Clc1ccc(CCNc2nc3cc(Cl)c(Cl)cc3n3cnnc23)cc1,91%
17,CCC1SC(=S)N(CC(=O)O)C1=O (centres undefined),100%
18,Cc1ccc(-c2nnc(Nc3ccccc3O)c3ccccc23)cc1,49% (active)
19,O=C(Nc1cc(-c2nc3cc(Cl)ccc3o2)ccc1Cl)c1cc2ccccc2o1,82%
20,CC(=O)c1ccc(NS(=O)(=O)c2cccc(S(=O)(=O)c3ccc(Cl)cc3)c2)cc1,124%
21,Cc1cc2nc(-c3ccc(NC(=O)c4ccccc4F)cc3)oc2cc1C,66%
22,COc1ccc(OC)c(NC(=O)CN2C(=O)CCc3cc(S(=O)(=O)N4CCCCC4)ccc32)c1,32% (active)
23,CCCn1cc(S(=O)(=O)c2cccc(Cl)c2)c(=O)c2cc(F)c(N3CCN(CC)CC3)cc21,115%
24,O=C(NCCc1ccc(Cl)cc1)c1ccc2c(c1)N(Cc1cccc(Cl)c1)C(=O)c1ccccc1S2(=O)=O,117%
25,COCC(=O)NCc1ccc2c(c1)OCO2,104%

row,SMILES,survival
1,Cc1cc2nn(-c3ccc(F)cc3)nc2cc1NC(=O)c1cccc2c(Cl)cccc12,59%
2,Cc1ccc(-c2nc3cc(C(C)C)ccc3o2)cc1NC(=O)c1cccs1,57%
3,COc1ccc(NC(=O)c2c(NCc3cccc(F)c3)sc3c2CCCC3)c(OC)c1,69%
4,Cc1ccc(C)c(-n2c3nc(=O)[nH]c(=O)c-3cc3c(C)nn(-c4ccccc4)c32)c1,92%
5,CCC(C(=O)Nc1ccc(C)c(Cl)c1)n1c(=O)c(-c2ccccc2NC(C)=O)nc2ccccc21 (centres undefined),63%
6,CN(C)c1ccc(C(CNS(=O)(=O)c2ccc(F)cc2F)N2CCOCC2)cc1 (centres undefined),69%
7,Cc1ccc(C2=CC(c3c(F)cccc3Cl)n3ncnc3N2)cc1C (centres undefined),64%
8,COc1ccc(CNC(=O)CSc2ncc(S(=O)(=O)c3ccc(Br)cc3)c(=O)[nH]2)cc1,62%
9,COc1ccc(-c2nnc(SCC#N)o2)cc1,74%
10,CCc1nc2cccnc2n1-c1ccc(CC(=O)Nc2cccc(C)c2C)cc1,81%
11,CCC(Nc1ccc(-c2nc(-c3ccco3)no2)cc1[N+](=O)[O-])c1ccccc1 (centres undefined),53%
12,CCOc1ccc(NC(=O)CSc2nnc(-c3ccncc3)n2-c2ccccc2)cc1,122%
13,Cc1cccc(N2CCN(C(=O)c3cc(S(=O)(=O)N4CCC(C)CC4)cn3C)CC2)c1C,58%
14,Brc1cccc(-c2nnn3c2nc(N2CCCCC2)c2ccccc23)c1,62%
15,O=C(CN1CCN(Cc2ccccc2Cl)C1=O)NCc1ccccc1Cl,67%
16,CCOC(=O)C1CCN(C(=O)c2ccc(-n3ccc4ccccc43)s2)CC1,72%
17,Cc1ccc(OCCSc2nc3ccccc3n2CC(=O)N2CCCCC2)cc1C,46% (active)
18,Cc1ccc(NS(=O)(=O)c2ccc3c(c2)CCCN3C(=O)C2CCC2)c(C)c1,85%
19,Cc1ccc(C)c(NC(=O)C(c2ccccc2)N2Cc3ccccc3C2=O)c1 (centres undefined),117%
20,O=C(NC1CCN(C(=O)Nc2cccc(F)c2)CC1)c1ccco1,88%
21,Cc1ccc(Nc2c(-c3ccc(C)cc3)nc3cnccn23)cc1,35% (active)
22,CC(C)(C)OC(=O)N1CC=C2C(C1)C(c1cccc(F)c1)C(C#N)=C(N)C2(C#N)C#N (centres undefined),79%
23,COc1ccc(CNC(=O)c2cc(-c3ccc(OC)cc3)nc3n[nH]c(-c4cccc([N+](=O)[O-])c4)c23)cc1,68%
24,O=C(Nc1nc2n(n1)C(c1ccc(F)cc1)C=C(c1ccccc1)N2)c1ccco1 (centres undefined),41% (active)
25,CCN1CCN(CCCNC(=O)c2ccc3nc(Cc4ccccc4)oc3c2)CC1,105%

row,SMILES,survival
1,CC(C)c1cccc(C(C)C)c1NS(=O)(=O)c1cccs1,41% (active)
2,COc1ccc(C(=O)/C=C/c2cn(CC(O)CN3CCc4ccccc43)c3ccccc23)cc1 (centres undefined),58%
3,Cc1ccc(-n2nnnc2CNC(=O)c2ccccc2)cc1C,144%
4,COc1ccc2c(c1)CCc1c(C(=O)Nc3c(C)nn(Cc4ccccc4)c3C)noc1-2,118%
5,Clc1cccc(-n2ncc3c(N4CCC(Cc5ccccc5)CC4)ncnc32)c1,83%
6,Cc1ccc(CNc2cc(C)nc3nc(-c4cccc(C)c4)nn23)cc1,124%
7,Cc1cccc(N2CCN(C(=O)c3cnn(-c4cccc(Cl)c4C)c3C3CCNCC3)CC2)c1C,80%
8,CC(=O)c1ccc(NC(=O)c2nc(-c3ccccc3)n(-c3ccccc3)n2)cc1,87%
9,COc1cccc(-c2nc(SCC(=O)Nc3ccc4c(c3)OCCO4)c(-c3ccccc3)[nH]2)c1,54%
10,CCc1ccc(NS(=O)(=O)c2ccc3[nH]cc(C(=O)NC4CCCC4)c(=O)c3c2)cc1,8% (active)
11,CC1=C(C(=O)Nc2ccccc2C)C(c2ccccc2O)NC(=S)N1 (centres undefined),103%
12,COc1ccccc1C(=O)Nc1nc(-c2ccc(Br)cc2)ns1,86%
13,N#C/C(=C\c1ccc(-c2cc(Cl)ccc2Cl)o1)C(=O)Nc1ccccc1C(=O)O,37% (active)
14,COc1cc(-c2nc(SCC(=O)Nc3ccc(C)cc3)c(-c3ccc(F)cc3)[nH]2)cc(OC)c1OC,91%
15,Cc1ccc(C(=O)N2C(C)CCCC2C)c(Cl)c1 (centres undefined),70%
16,CCc1nc2ccc(C(=O)NCCc3ccc(OC)cc3OC)cc2nc1CC,68%
17,CCOC(=O)c1ccc(NC2SC(=O)N(Cc3cccc(C(=O)O)c3)C2=O)cc1 (centres undefined),60%
18,CCc1cccc(NC(=O)CSc2ncc3c(n2)-c2cc(Cl)ccc2N(C)S3(=O)=O)c1,57%
19,CCCCNC(=O)c1cc2n(n1)CCCN(Cc1ccc(C)cc1)C2=O,32% (active)
20,CCC(C)c1ccc(NC(=O)C2CCCN(c3ncccn3)C2)cc1 (centres undefined),81%
21,Cc1cc(F)ccc1NC(=O)CS(=O)(=O)c1cccc2nsnc12,77%
22,O=C1OCCC1Sc1nc2ccccc2n1Cc1ccccc1 (centres undefined),73% (active)
23,CCc1cccc(NC(=O)CN(c2ccc(C)c(C)c2)S(=O)(=O)c2ccsc2C(=O)OC)c1,-5% (active)
24,COc1ccc(Cl)cc1NC(=O)c1cc2c(s1)-c1ccccc1OC2,74%
25,O=[N+]([O-])c1cc(-c2nc(-c3cccnc3)no2)ccc1NCc1ccccc1,63%

row,SMILES,survival
1,O=C(NC1CCCC1)C(c1ccccc1)N(Cc1ccccc1F)C(=O)c1ccco1 (centres undefined),102%
2,Cc1ccc(-c2nc(C)c(CCNC(=O)c3ccccc3Br)s2)cc1,72%
3,CCOC(=O)c1c(C)c(-c2ccccc2)n(CC(=O)Nc2ccc(OCC)cc2)c1C,73%
4,Cc1ccc(Cn2c(Cc3ccccc3)nc3ccccc32)cc1,-1% (active)
5,O=C(Nc1c(-c2ccc(F)cc2)nc2ccccn12)c1ccccc1F,139%
6,CC1CCN(c2nc3c(S(=O)(=O)c4cccc(Cl)c4)nnn3c3ccsc23)CC1,81%
7,COc1cccc(CNC(=O)CSc2nc3ccccc3nc2Cc2ccc(C)cc2)c1OC,74%
8,O=C(Nc1cccc(F)c1)C1CCN(S(=O)(=O)c2cccc3nsnc23)CC1,83%
9,COc1cccc2sc(N3CCN(C(=O)CS(=O)(=O)c4ccc(Cl)cc4)CC3)nc12,-4% (active)
10,CCCSc1ncc(Cl)c(C(=O)N(Cc2ccc(Cl)cc2)Cc2ccco2)n1,39% (active)
11,O=C(CN1C(=O)CSc2ccc(S(=O)(=O)N3CCCC3)cc21)NCc1ccccc1Cl,87%
12,COc1ccc(CN2CCc3c(c(=O)n4ncc(C(=O)N5CCN(c6ccccc6OC)CC5)c4n3C)C2)cc1,89%
13,O=C(c1cc(-c2ccc(Br)cc2)n[nH]1)N1CCN(S(=O)(=O)c2ccc(Br)cc2)CC1,79%
14,Cc1ccc(CNC(=O)C2CCN(c3nc4ccc(C)cc4[nH]3)CC2)cc1,126%
15,CCOc1ccc(-n2c(SCC(=O)Nc3cccc(Cl)c3)nc3c(oc4ccccc43)c2=O)cc1,58%
16,COc1ccc2c(Sc3ccccc3)c(C(=O)NCc3cc(Br)ccc3OC)[nH]c2c1,95%
17,O=C(CSc1nc2c(oc3ccccc32)c(=O)n1Cc1ccco1)Nc1cccc(Cl)c1,62%
18,CC(C)n1c(=O)c2oc3ccccc3c2n(Cc2ccccc2F)c1=O,50%
19,CCCC1=Nc2cc(C(=O)N3CCC(C)CC3)ccc2Sc2ccc(C)cc21,97%
20,CCOc1ccc(-n2nc(CO)c(C(=O)NCc3cccc(OC)c3)n2)cc1,41% (active)
21,O=C(OCc1cc(=O)n2c3c(sc2n1)CCCC3)c1cccc(NC(=O)c2ccccc2F)c1,115%
22,Cc1ccc2oc(=O)n(CCNC(=O)Nc3ccccc3Cl)c2c1,72%
23,CCN(CCCNC(=O)CSc1cc(=O)n(CC)c2ccccc12)c1cccc(C)c1,38% (active)
24,COc1ccc(CNC(=O)CCNS(=O)(=O)c2ccc3c(c2)CCCC(=O)N3)cc1,119%
